This note sets out measurements from PubChem BioAssay (NCI).

Common to all, as to experiment: NCI-60 one-dose screen, 48 h (100 = growth as untreated, 0 = no growth, -100 = all killed)
Conditions in all cases: 10 µM unless noted

The subject of test [1] is NCI-H23 lung.
For test [2], the system named is NCI-H226 lung.
The test system of test [3] is NCI-H322M lung.
For test [4], the system named is HOP-62 NSCLC.
Test [5] concerns NCI-H460 lung.
In test [6] the test system is HOP-92 NSCLC.
Test [7] relates to NCI-H522 lung.
The subject of test [8] is A549/ATCC NSCLC.
The test system of test [9] is 786-0 renal.
Test [10] deals with COLO 205 colon.
In test [11] the test system is DU-145 prostate.
Test [12] concerns K-562 leukemia.
Test [13] deals with MALME-3M melanoma.
Test [14] relates to MDA-MB-231 breast.
Test [15] deals with RXF 393 renal.
Test [16] deals with SF-268 CNS.
The subject of test [17] is SF-295 CNS.
In test [18] the test system is SF-539 CNS.
The subject of test [19] is UACC-257 melanoma.
In test [20] the test system is M14 melanoma.

Compounds without any hit were thinned out: in the full panel of roughly 83,000, 20% have a hit.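 Activity criterion: percent growth below 10, measured after cells in 96-well plates were exposed to a single compound concentration for 48 hours.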 Unmarked numbers belong to inactive results. The source made the active and inactive calls.

Take `Cc1ccc(C(C)C)cc1C(=O)C[n+]1ccccc1`: the growth in test [1] was 113%; in test [2], 105%; in test [3], 96.8%; in test [4], 91.6%; in [5] it was 109%; in test [6], 100%. Moreover, the growth was 81.7% in test [7]; 101% in test [8]; 96.4% in test [9]; 112% in test [10]; 107% in test [11]; 105% in test [12]. In addition, the growth in test [13] is 95.9%; in test [14] it was 112%; in test [15], 121%; in [16] it was 98.8%; in test [17], 93.5%; in [18], 97.1%. The growth in test [19] is 115%; in [20], 95.6%.
`C=C1C(=O)O[C@H]2[C@H]1CC/C(COC(=O)CCC(=O)NCCOCCOCC(=O)Nc1ccc(OC)c(C(N)=O)c1O)=C\CC[C@@]1(C)O[C@@H]21`: the growth in test [1] was 101%; in test [2], 55.5%; in [3], 101%; in test [4] it was 90.3%; in test [5], 79.3%; in test [6] it was 68.6%. Besides, the growth in [7] is 26.5%; in test [8], 91.4%; in [9], 91.8%; in test [10] it was 63.7%; in test [11], 101%; in test [12] it was 86.2%. Moreover, the growth is 92.7% in test [13]; 95.2% in [14]; 67.9% in test [15]; 95.2% in test [16]; 97.3% in [17]; 88.8% in test [18]. For the same compound, the growth was 77.6% in test [19] and 93.3% in test [20].
Take `O=c1c2cc(C(F)(F)F)ccc2sc2c(NCCCNCCO)nc3ccccc3c12`: the growth in test [1] is 45%; in [2], 75.7%; in [3] it was 58.5%; in test [4] it was 40.7%; in test [5], -82.3% (active); in test [6] it was 27.9%. For the same compound, the growth was -22.2% (active) in [7]; -29.6% (active) in [8]; 43% in test [9]; -53.2% (active) in test [10]; -71.6% (active) in test [11]; -47.1% (active) in test [12]. Further, the growth in test [13] is 75.2%; in test [14] it was -58.7% (active); in test [15], 42.6%; in test [16], 36.6%; in [17], 42.7%; in [18], -79.1% (active). Further, the growth in test [19] was 92%; in test [20] it was -38.9% (active).
`C=C1CC[C@H](C(C)C)[C@@H]2[C@H]1[C@H]1CC(=C)[C@@H](O)CC[C@@](C)(O)[C@@H]2O1`: the growth in test [1] is 81.6%; in [2], 95.2%; in [3] it was 95.4%; in test [4] it was 84.3%; in test [5], 108%; in test [6], 86.3%. The growth in [7] was 89.5%; in test [8], 86.2%; in test [9], 82.6%; in test [10], 117%; in test [11], 102%; in test [12], 97.8%. Besides, the growth in test [13] was 98%; in test [14] it was 105%; in [15] it was 108%; in test [16], 94.7%; in [17], 98.4%; in test [18], 98.1%. Besides, the growth is 86.2% in test [19] and 98.6% in test [20].
On to `O=C(/C=C/c1ccc([N+](=O)[O-])o1)NNC(=O)c1cc2ccccc2cc1O`, for which the growth is 6.76% (active) in [1]; 0.682% (active) in [2]; 23.3% in test [3]; 27.5% in [4]; 9.04% (active) in test [5]; 4.15% (active) in [6]. Further, the growth is -79.5% (active) in test [7]; 32.4% in test [8]; -23.8% (active) in test [9]; -7.38% (active) in test [10]; 11.7% in test [11]; 3.48% (active) in test [12]. Also, the growth is -36.3% (active) in [13]; 21% in test [14]; -20.8% (active) in test [15]; -3.99% (active) in [16]; 54.8% in [17]; -22.6% (active) in test [18]. The values for the growth in test [19] and in [20] were -16.5% (active) and -93.3% (active), respectively.
As to `CCCCCCCCCCCCCCCCCCOc1ccc(CC(=O)OCC[N+](C)(C)C)cc1`, the growth in test [1] was 93.3%; in [2], 95.1%; in test [3], 103%; in test [4], 108%; in [5] it was 100%; in test [6], 103%. For the same compound, the growth in test [7] is 95.7%; in test [8], 94.6%; in [9], 93%; in [10], 115%; in test [11] it was 99.9%; in test [12] it was 47.7%. The growth in test [13] was 113%; in [14], 110%; in test [15], 90.1%; in test [16], 104%; in test [17], 97.6%; in [18] it was 97.9%. Also, the growth was 108% in test [19] and 91.5% in [20].
As to `Cc1cccc2c(=O)c3c(sc12)c(NCc1ccccc1)nc1ccccc13`, the growth is 84.5% in test [1]; 76.3% in test [2]; 89.9% in test [3]; 87.5% in [4]; 54.8% in test [5]; 111% in test [6]. Also, the growth was 81.6% in test [7]; 92% in test [8]; 100% in test [9]; 87.2% in test [10]; 102% in test [11]; 101% in [12]. Also, the growth in test [13] was 110%; in test [14], 89.4%; in test [15] it was 107%; in test [16], 107%; in test [17], 98.9%; in [18], 102%. Also, the growth is 104% in [19] and 103% in test [20].
Take `C[C@H](C(=O)Nc1ccc(S(N)(=O)=O)cc1)S(=O)(=O)c1ccccc1`: the growth in test [1] is 94.3%; in [2], 98%; in test [3], 108%; in [4] it was 87.6%; in [5], 108%; in [6] it was 94%. The growth in test [7] was 90.7%; in [8] it was 102%; in [9], 101%; in [10], 107%; in test [11], 108%; in [12], 106%. The growth is 101% in test [13]; 114% in test [14]; 88.1% in test [15]; 102% in [16]; 94.6% in test [17]; 102% in test [18]. Moreover, the growth was 103% in [19] and 104% in test [20].
